Screening results from PubChem BioAssay.
In the library only some 31% were active in any assay of this set; here they are far more common.
PLAP activator: activates human placental alkaline phosphatase; P05187; purified PLAP enzyme, luminescent substrate read-out; stronger effect = higher value; hit rate 1.2% among 96,000; activation fold at 20 µM; in the data active means activation fold above about 2
CYP2C19 inhib: human CYP2C19 inhibition. P33261. CYP2C19 Supersomes, luciferin-H EGE luminescence, 30 min. inhibition, % at 5 µM. hit rate 21% among 96,000. AID 778;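 active means CYP2C19 inhibition above a set limit at 5 µM in the primary screen, cut at about 50% in these data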;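 further: plate controls were negative control wells for no effect and 2.5 mM tranylcypromine positive control for full effect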
CYP2C9 inh: inhibitors of human CYP2C9; CYP2C9 Supersomes, luciferin-H conversion, luminescence; inhibition, % at 5 µM; P11712; hit rate 20% among 96,000;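 active means blocking of liver enzyme CYP2C9 beyond about 50% at 5 µM, limit read from the data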
Target sequence (P11712 whole entry, looked up): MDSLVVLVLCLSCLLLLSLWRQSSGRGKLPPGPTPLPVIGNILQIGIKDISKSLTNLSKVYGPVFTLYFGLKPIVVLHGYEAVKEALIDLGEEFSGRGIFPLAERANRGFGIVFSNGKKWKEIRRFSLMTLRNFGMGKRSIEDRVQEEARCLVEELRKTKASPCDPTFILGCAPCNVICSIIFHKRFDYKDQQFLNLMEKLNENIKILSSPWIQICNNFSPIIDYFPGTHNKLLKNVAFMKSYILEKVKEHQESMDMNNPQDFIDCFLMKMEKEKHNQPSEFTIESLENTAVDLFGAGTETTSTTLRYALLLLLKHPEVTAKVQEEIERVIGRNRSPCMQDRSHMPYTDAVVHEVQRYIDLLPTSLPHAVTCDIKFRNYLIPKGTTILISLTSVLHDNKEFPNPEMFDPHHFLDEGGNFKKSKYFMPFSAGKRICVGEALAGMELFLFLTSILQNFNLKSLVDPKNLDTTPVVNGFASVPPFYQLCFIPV
CYP2C19 activ: activators of human cytochrome P450 2C19; P33261; recombinant CYP2C19, luciferin-H EGE luminescence; stronger effect = higher value; 0 = fully inhibited enzyme, 1 = untreated enzyme; activation factor at 5 µM; 96,000 tested, under 10 active; AID 1025;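 active means activation factor of at least 2 at 5 µM in the primary screen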;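 further: 0 = wells with 2.5 mM tranylcypromine and 1 = vehicle-only wells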
CYP2C9 activ: activators of human CYP2C9; recombinant CYP2C9, luciferin-H conversion, luminescence; stronger effect = higher value; factor 1 = untreated enzyme, 0 = blocked; P11712; hit rate 1.4% among 96,000; activation factor at 5 µM;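 active means activation factor of 2 or more for CYP2C9 at a 5 µM dose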;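 further: 0 = sulfaphenazole-blocked wells and 1 = vehicle-only wells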
An asterisk follows results filed as active.

SMILES | PLAP activator | CYP2C19 inhib | CYP2C9 inh | CYP2C19 activ | CYP2C9 activ
CN1CCN(C(=O)c2ccc(N(Cc3ccccc3Cl)S(C)(=O)=O)cc2)CC1 | 1.5 | 12 | 22 | 0.9 | 0.8
Cc1ccccc1OCc1nnc(SCC(=O)Nc2ccc3nc(SCC(=O)NC(C)(C)C)sc3c2)n1C | 1 | 53* | 75* | 0.5 | 0.2
O=c1cnc2ccccc2n1CC1CCCCC1 | 0.7 | 96* | 32 | 0 | 0.7
NS(=O)(=O)c1ccc(NS(=O)(=O)c2cccs2)cc1 | 1.1 | 8 | 22 | 0.9 | 0.8
Nc1nc(CN2CCN(Cc3ccc4c(c3)OCO4)CC2)nc(Nc2ccccc2)n1 | 1.5 | 1 | 10 | 1 | 0.9
Cc1cc(S(=O)(=O)Nc2ccc(C(=O)N3CCN(C(=O)c4ccco4)CC3)cc2)ccc1F | 1.6 | 13 | 46 | 0.9 | 0.5
Cn1c(NCCN2CCCCC2)cc(=O)n(C)c1=O | 1.2 | -14 | -6 | 1.1 | 1.1
CCc1c(C)nc2cc(-c3ccc(OC)c(OC)c3)nn2c1N1CCCC1 | 1.2 | 25 | 27 | 0.8 | 0.7
Cc1ccccc1NS(=O)(=O)c1cc(C(=O)NCc2ccco2)ccc1C | 1.2 | 37 | 69* | 0.6 | 0.3
CN1/C(=C\C(=O)c2cccs2)Sc2ccccc21 | 1 | 20 | -2 | 0.8 | 1
CN1CCN(Cc2cc(COCc3ccccc3)c3cccnc3c2O)CC1 | 2.2* | -7 | -6 | 1.1 | 1.1
Cc1cc(C)cc(NC2=NC3(CCCCC3)N=C(N)N2)c1 | 2.7* | 16 | 3 | 0.8 | 1
CCCn1nnnc1SCC(=O)N1CCCC1 | 1 | 2 | -5 | 1 | 1.1
Cn1cc(S(=O)(=O)Nc2ccc(Br)cc2F)c(=O)n(C)c1=O | 1.2 | 42 | 63* | 0.6 | 0.4
CCOC(=O)c1c(NC(=O)Cn2nnc(-c3ccc(Cl)cc3)n2)sc(CC)c1C | 1 | 15 | 74* | 0.9 | 0.3
Cc1nn2c(N3CCOCC3)c3c(nc2c1-c1ccccc1)CCCC3 | 1.5 | -8 | 77* | 1.1 | 0.2
O=C(CSc1nnc(COc2ccccc2)n1Cc1ccco1)Nc1ccc2c(c1)OCCO2 | 1 | -2 | 11 | 1 | 0.9
N#CC(c1ccccn1)(c1ncc(C(F)(F)F)cc1Cl)N1CCOCC1 (stereo not drawn) | 1.1 | 10 | 17 | 0.9 | 0.8
CCn1c(CNC(=O)c2ccco2)nnc1SCC(=O)Nc1cc(C(F)(F)F)ccc1Cl | 1 | 32 | 2 | 0.7 | 1
CCC(=O)c1ccc(OCC(=O)Nc2nn3cnnc3s2)cc1 | 1.1 | 29 | 84* | 0.7 | 0.2
CCNc1nc(OC)nc(SCC(N)=O)n1 | 0.9 | -10 | -24 | 1.1 | 1.2
COc1ccccc1C(=O)Nc1ccccn1 | 0.9 | 28 | -3 | 0.7 | 1
Cc1ccccc1NC(=O)C1CCCN(S(=O)(=O)c2cccc3cccnc23)C1 (stereo not drawn) | 0.9 | 11 | -45 | 0.9 | 1.5
O=C(CN1C(=O)c2ccccc2C1=O)Nc1sc2c(c1C(=O)NCc1ccco1)CCCC2 | 1.1 | 19 | 82* | 0.8 | 0.2
Cc1[nH]c(=O)[nH]c(=O)c1CSc1nnc([C@@H](NC(=O)OC(C)(C)C)C(C)C)o1 | 1.4 | 4 | 7 | 1 | 0.9
SMILES | PLAP activator | CYP2C19 inhib | CYP2C9 inh | CYP2C19 activ | CYP2C9 activ
OCCSc1nc2ccccc2n1CCOc1ccccc1 | 1.6 | 91* | 78* | 0.1 | 0.2
COc1ccc(-c2nc(NC(=O)c3cc(C(C)(C)C)nn3C)sc2C)cc1 | 1.7 | 6 | -68 | 0.9 | 1.7
CCCCNC(=O)NS(=O)(=O)c1ccc(C(=O)OC)o1 | 0.9 | -2 | 15 | 1 | 0.9
CCN(CC)CCNC(=O)CS(=O)Cc1nc(-c2ccc(C)cc2)oc1C (stereo not drawn) | 1.4 | 6 | 6 | 0.9 | 0.9
COc1ccc(C(=O)Cn2nnc(-c3ccccc3NC(=O)C(F)(F)F)n2)cc1 | 0.8 | 2 | -16 | 1 | 1.2
CN(C)c1ccc(NC(=O)CSc2nc3ccccc3c(=O)n2C2CCCCC2)cc1 | 1.4 | 24 | 69* | 0.8 | 0.3
CC(C)CCN(C(=O)CNC(=O)c1ccco1)C(C(=O)NC1CCCCC1)c1ccco1 (stereo not drawn) | 1.5 | 70* | 51* | 0.3 | 0.5
Cc1ccc(-n2c(CNc3ccc(F)cc3)nnc2SCC(=O)NCc2ccco2)cc1 | 1.6 | 35 | 61* | 0.7 | 0.4
CCc1[nH]nc2c1C(c1ccncc1)C(C#N)=C(N)O2 (stereo not drawn) | 0.9 | 59* | 69* | 0.4 | 0.3
O=C(O)CCS(=O)(=O)Cc1ccccc1Cl | 0.8 | 3 | 17 | 1 | 0.8
c1csc(Cn2c(-c3cccs3)nc3ccccc32)c1 | 0.8 | 87* | 94* | 0.1 | 0.1
CN1CCN(C(=O)c2cc3c(n(-c4ccccc4)c2=O)CC(C)(C)CC3=O)CC1 | 1.2 | -17 | -9 | 1.2 | 1.1
COc1ccc2oc3ccc(OC)cc3c(=O)c2c1 | 0.9 | 2 | -30 | 1 | 1.3
CC(=O)Nc1ccc(S(=O)(=O)NCc2ccc(C(=O)NC(C)c3ccccc3)cc2)cc1 (stereo not drawn) | 0.7 | 26 | 91* | 0.7 | 0.1
CCN(CC)S(=O)(=O)c1ccc2oc(SCc3ccc(F)cc3)nc2c1 | 1.1 | 25 | 69* | 0.8 | 0.3
CCCn1nnnc1NCc1ccccc1OCc1ccc(F)cc1 | 0.6 | 88* | 89* | 0.1 | 0.1
Cc1ccccc1OCc1nc(-c2ccc(-n3cccc3)cc2)no1 | 0.8 | -7 | 4 | 1.1 | 1
O=C(NCCn1ccc2ccccc21)c1ccc(S(=O)(=O)N2CCCCC2)cc1 | 1.3 | 17 | 56* | 0.8 | 0.4
CCCCCn1c(CN2CCN(c3cccc(Cl)c3)CC2)nc2c1c(=O)[nH]c(=O)n2C | 1.9 | 44 | 59* | 0.6 | 0.4
CC(=O)NC(=O)NC1OC(=O)C(Cl)=C1Cl (stereo not drawn) | 1.1 | -24 | -25 | 1.2 | 1.2
Cc1c(NC(=O)C(C)Sc2n[nH]c(N)n2)c(=O)n(-c2ccccc2)n1C (stereo not drawn) | 1 | -6 | -12 | 1.1 | 1.1
Cc1cccc(N(CC(=O)Nc2c(C)n(C)n(-c3ccccc3)c2=O)S(C)(=O)=O)c1C | 1.1 | 91* | 12 | 0.1 | 0.9
COc1ccc(-c2nnc(SC(C)C(=O)Nc3nccs3)n2-c2ccccc2)cc1OC (stereo not drawn) | 1.1 | 9 | 32 | 0.9 | 0.7
CC1CCCCC1NC(=O)CSc1nnnn1-c1ccccc1 (stereo not drawn) | 1.1 | 89* | 6 | 0.1 | 0.9
O=C(CN1CCN(Cc2ccccc2Cl)C1=O)NC1CCCCCCC1 | 1.6 | 72* | -7 | 0.3 | 1.1
CS(=O)(=O)N(Cc1ccco1)CC(O)Cn1cc(C=O)c2ccccc21 (stereo not drawn) | 0.9 | 35 | 16 | 0.6 | 0.8
